The first test addresses Cyclin-dependent kinase 1 (Homo sapiens) (UniProt P06493). Conditions: at 0.1 µM.
Chain of Cyclin-dependent kinase 1 (Homo sapiens) (P06493 whole entry, looked up): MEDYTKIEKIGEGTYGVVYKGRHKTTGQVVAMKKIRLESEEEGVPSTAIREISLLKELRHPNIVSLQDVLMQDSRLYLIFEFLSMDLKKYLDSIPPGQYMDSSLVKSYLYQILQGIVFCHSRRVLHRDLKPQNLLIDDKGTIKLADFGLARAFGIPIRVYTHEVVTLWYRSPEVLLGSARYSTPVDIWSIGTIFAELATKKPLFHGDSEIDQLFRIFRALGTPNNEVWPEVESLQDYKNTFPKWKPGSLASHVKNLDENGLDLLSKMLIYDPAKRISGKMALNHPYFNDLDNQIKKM
Consider `NS(=O)(=O)c1ccc(N/N=C2\C(=O)Nc3ccc(C(=O)NCCCn4ccnc4)cc32)cc1`, for which the inhibition (commonly the drop in the measured response relative to a control, in per cent) was found to be 20.5%.

Regarding `O=C(Nc1ccc(Oc2ccc3[nH]c(NC(=O)c4ccccc4)nc3c2)cc1)Nc1cc(C(F)(F)F)ccc1F`, the inhibition worked out at 0.28%.

Take `COc1ccc2cc(-c3c(-c4ccncc4)nc(-c4ccc([S+](C)[O-])cc4C)n3C)ccc2c1` (stereo not drawn): the inhibition is 0.98%.

As for `Cc1ccc(NC(=O)c2ccoc2)cc1-c1ccc(C(=O)NCC2CC2)cc1`, the inhibition was found to be 1.06%.

For `C[C@@H](Oc1cc(-n2cnc3ccc(OC4CCN(C)CC4)cc32)sc1C(N)=O)c1ccccc1Cl`, the inhibition was -1.71%.

On to `CN(c1ccc(NC(=O)Nc2c(Cl)cccc2Cl)cc1)c1ccnc(Nc2cccc(CS(C)(=O)=O)c2)n1`, for which the inhibition was 0.58%.

Regarding `Fc1ccc(-c2ncn(C3CCNCC3)c2-c2ccnc(Oc3ccc(Oc4ccccc4)cc3)n2)cc1`, the inhibition was 1.88%.

As for `COc1cccc(/C=N/Nc2ncnc3c2cnn3-c2cccc(OC)c2)c1`, the inhibition was found to be 1.12%.

Regarding `O=C(Nc1n[nH]c2nc(-c3ccc(O)cc3)c(Br)cc12)C1CC1`, the inhibition was 24.2%.

`COc1cc2ncn(-c3cc(OCc4ccccc4C(F)(F)F)c(C(C)=O)s3)c2cc1OC`: the inhibition turned out to be 0.91%.

For the compound `Cc1ccc(C(=O)NC2CCC2)cc1-c1ccc(C(=O)NCC2CC2)cc1`, the inhibition came to 0.42%.

`COC(=O)Nc1nc2ccc(Sc3ccc(NC(=O)Nc4cc(C(F)(F)F)ccc4F)cc3)cc2[nH]1`: the inhibition worked out at 0.09%.

Turning to `COc1ccc(-c2ccc3c(NC(=O)C4CC4)n[nH]c3n2)cc1`, the inhibition was 0.44%.

As for `Cc1ccc(C(=O)NC(C)C)cc1-c1ccc(C(=O)NCC2CC2)cc1`, the inhibition was 0.57%.

Regarding `O=C(Nc1n[nH]c2cc(-c3ccccc3)ccc12)C1CC1`, the inhibition was determined as 0.9%.

Regarding `CNC(=O)c1cncc(/C=C/c2c(C)cccc2C)c1`, the inhibition is -3.38%.

`C/C(Nc1ccc(S(N)(=O)=O)cc1)=C1/C(=O)Nc2ccccc21`: the inhibition was determined as 0.68%.

Take `NC(=O)c1ccc(Oc2nccc(-c3c(-c4ccc(F)cc4)ncn3C3CCNCC3)n2)cc1`: the inhibition worked out at 3.25%.

Take `NC(=O)Cc1ccccc1Oc1nccc(-c2c(-c3ccc(F)cc3)ncn2C2CCNCC2)n1`: the inhibition is -0.31%.

With `NCc1ccc(-n2c(-c3nonc3N)nc3cnccc32)cc1`, the inhibition amounted to 3.12%.

With `O=C(Nc1n[nH]c2cc(-c3cc(F)ccc3F)ccc12)C1CC1`, the inhibition was 1.12%.

As to `NS(=O)(=O)c1ccc(N/N=C2\C(=O)Nc3ccc(-c4cnco4)cc32)cc1`, the inhibition was determined as 32.6%.

As to `N#Cc1ccc(Oc2nccc(-c3c(-c4ccc(F)cc4)ncn3C3CCNCC3)n2)cc1`, the inhibition came out at 0.28%.

Turning to `O=C(Nc1n[nH]c2nc(-c3ccco3)ccc12)C1CC1`, the inhibition was -0.24%.

For the compound `NS(=O)(=O)c1ccc(Nc2cc(-c3ccc(O)c(F)c3)n[nH]2)cc1`, the inhibition was 10.9%.

As for `COc1cccc(-n2cnc3c(N/N=C/c4ccncc4)ncnc32)c1`, the inhibition was -3.5%.

`COc1cc(N2CCN(C(C)C)CC2)ccc1Nc1nc(Nc2ccc(F)cc2C(=O)NC[C@@H](O)CO)c2cc[nH]c2n1`: the inhibition was -2.84%.

As for `Fc1ccc(-c2ncn(C3CCNCC3)c2-c2ccnc(Oc3ccc4c(c3)OCO4)n2)cc1`, the inhibition came out at 0.2%.

For `COc1cc(Nc2ncc(-c3ccccc3)o2)cc(OC)c1OC`, the inhibition came to 0.44%.

`Fc1ccc(-c2nc3n(c2-c2ccncc2)CCS3)cc1`: the inhibition is -2.26%.

Turning to `COc1ccc(C2=C(N3CCc4ccccc43)C(=O)NC2=O)cc1`, the inhibition came out at 1.56%.

As for `C[C@@H](Oc1cc(-n2cnc3ccc(OCC4CCN(C)CC4)cc32)sc1C(N)=O)c1ccccc1Cl`, the inhibition turned out to be 1.74%.

For `O=C(NCC1CC1)c1ccc(-c2cccc(C(=O)NC3CC3)c2)cc1`, the inhibition is -0.46%.

In the case of `Fc1ccc(-c2ncn(CCCN3CCOCC3)c2-c2ccncc2)cc1`, the inhibition came out at 0.43%.

The next test has the same target. Conditions: at 1 µM.
Consider `NS(=O)(=O)c1ccc(N/N=C2\C(=O)Nc3ccc(C(=O)NCCCn4ccnc4)cc32)cc1`, for which the inhibition is 66.7%.

As to `O=C(Nc1ccc(Oc2ccc3[nH]c(NC(=O)c4ccccc4)nc3c2)cc1)Nc1cc(C(F)(F)F)ccc1F`, the inhibition was determined as 3.27%.

As to `COc1ccc2cc(-c3c(-c4ccncc4)nc(-c4ccc([S+](C)[O-])cc4C)n3C)ccc2c1` (stereo not drawn), the inhibition came out at 3.25%.

On to `Cc1ccc(NC(=O)c2ccoc2)cc1-c1ccc(C(=O)NCC2CC2)cc1`, for which the inhibition is 1.75%.

On to `C[C@@H](Oc1cc(-n2cnc3ccc(OC4CCN(C)CC4)cc32)sc1C(N)=O)c1ccccc1Cl`, for which the inhibition was -2.15%.

Turning to `CN(c1ccc(NC(=O)Nc2c(Cl)cccc2Cl)cc1)c1ccnc(Nc2cccc(CS(C)(=O)=O)c2)n1`, the inhibition is 3.72%.

As for `Fc1ccc(-c2ncn(C3CCNCC3)c2-c2ccnc(Oc3ccc(Oc4ccccc4)cc3)n2)cc1`, the inhibition turned out to be 2.92%.

Regarding `COc1cccc(/C=N/Nc2ncnc3c2cnn3-c2cccc(OC)c2)c1`, the inhibition was 4.16%.

As for `O=C(Nc1n[nH]c2nc(-c3ccc(O)cc3)c(Br)cc12)C1CC1`, the inhibition was 64.2%.

For `COc1cc2ncn(-c3cc(OCc4ccccc4C(F)(F)F)c(C(C)=O)s3)c2cc1OC`, the inhibition turned out to be 2.22%.

`Cc1ccc(C(=O)NC2CCC2)cc1-c1ccc(C(=O)NCC2CC2)cc1`: the inhibition worked out at 1.39%.

Consider `COC(=O)Nc1nc2ccc(Sc3ccc(NC(=O)Nc4cc(C(F)(F)F)ccc4F)cc3)cc2[nH]1`, for which the inhibition worked out at 3.86%.

With `COc1ccc(-c2ccc3c(NC(=O)C4CC4)n[nH]c3n2)cc1`, the inhibition came out at 4.03%.

`Cc1ccc(C(=O)NC(C)C)cc1-c1ccc(C(=O)NCC2CC2)cc1`: the inhibition was 2.57%.

Regarding `O=C(Nc1n[nH]c2cc(-c3ccccc3)ccc12)C1CC1`, the inhibition was 5.76%.

In the case of `CNC(=O)c1cncc(/C=C/c2c(C)cccc2C)c1`, the inhibition was determined as 1.17%.

For `C/C(Nc1ccc(S(N)(=O)=O)cc1)=C1/C(=O)Nc2ccccc21`, the inhibition was 14.5%.

As to `NC(=O)c1ccc(Oc2nccc(-c3c(-c4ccc(F)cc4)ncn3C3CCNCC3)n2)cc1`, the inhibition worked out at 1.41%.

As to `NC(=O)Cc1ccccc1Oc1nccc(-c2c(-c3ccc(F)cc3)ncn2C2CCNCC2)n1`, the inhibition was -0.43%.

As to `NCc1ccc(-n2c(-c3nonc3N)nc3cnccc32)cc1`, the inhibition was 10.5%.

As to `O=C(Nc1n[nH]c2cc(-c3cc(F)ccc3F)ccc12)C1CC1`, the inhibition was determined as 7.47%.

As for `NS(=O)(=O)c1ccc(N/N=C2\C(=O)Nc3ccc(-c4cnco4)cc32)cc1`, the inhibition was determined as 66.8%.

Consider `N#Cc1ccc(Oc2nccc(-c3c(-c4ccc(F)cc4)ncn3C3CCNCC3)n2)cc1`, for which the inhibition turned out to be 1.02%.

On to `O=C(Nc1n[nH]c2nc(-c3ccco3)ccc12)C1CC1`, for which the inhibition worked out at 2.61%.

Take `NS(=O)(=O)c1ccc(Nc2cc(-c3ccc(O)c(F)c3)n[nH]2)cc1`: the inhibition was determined as 51.7%.

In the case of `COc1cccc(-n2cnc3c(N/N=C/c4ccncc4)ncnc32)c1`, the inhibition was found to be 0.55%.

With `COc1cc(N2CCN(C(C)C)CC2)ccc1Nc1nc(Nc2ccc(F)cc2C(=O)NC[C@@H](O)CO)c2cc[nH]c2n1`, the inhibition is -2.45%.

Take `Fc1ccc(-c2ncn(C3CCNCC3)c2-c2ccnc(Oc3ccc4c(c3)OCO4)n2)cc1`: the inhibition amounted to 1.39%.

Take `COc1cc(Nc2ncc(-c3ccccc3)o2)cc(OC)c1OC`: the inhibition was determined as 6.1%.

For the compound `Fc1ccc(-c2nc3n(c2-c2ccncc2)CCS3)cc1`, the inhibition is -3.55%.

`COc1ccc(C2=C(N3CCc4ccccc43)C(=O)NC2=O)cc1`: the inhibition turned out to be 3.2%.

On to `C[C@@H](Oc1cc(-n2cnc3ccc(OCC4CCN(C)CC4)cc32)sc1C(N)=O)c1ccccc1Cl`, for which the inhibition is 3.79%.

Turning to `O=C(NCC1CC1)c1ccc(-c2cccc(C(=O)NC3CC3)c2)cc1`, the inhibition turned out to be 1.27%.

In the case of `Fc1ccc(-c2ncn(CCCN3CCOCC3)c2-c2ccncc2)cc1`, the inhibition was determined as 2.72%.

The values above are taken from ChEMBL document CHEMBL1961873, “Compounds: GSK PKIS; Assays: Nanosyn kinase panel” (2012).
